# Reference: PubChem BioAssay
# Values without a mark were called inactive. A call without a number means that no potency is given here. For some of these results: Potency and affinity values are given separately. The source made the active and inactive calls. Unless noted, the rule behind the calls is not given here.
# Columns and labels:
# [1] = antimalarial activity against Dd2 strain (AID 2302;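 active = growth inhibition above 50% at the single 2 µM test dose, taken to imply half-maximal potency below 2 µM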); conditions: P. falciparum Dd2 in RBCs, LDH growth readout, 72 h; at 2 µM; hits give high values
# [2] = HepG2 cytotoxicity, primary screen, cytotoxicity control for P. falciparum antimalarial project, cell-based, ATP luminescence (AID 2303;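 active = inhibition above 50%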); conditions: HepG2 viability, 24-48 h, at 10 µM, hits give high values
# [3] = target: L-lactate dehydrogenase (Plasmodium falciparum (isolate CDC / Honduras)) (UniProt Q27743); assay: PfLDH activity inhibition – cell lysate, 3D7 strain, counter-screen for P. falciparum growth inhibition project (AID 2304); conditions: P. falciparum 3D7 crude extract, LDH APAD/NBT absorbance; at 2 µM; hits give high values
# Chain of L-lactate dehydrogenase (Plasmodium falciparum (isolate CDC / Honduras)) (Q27743 whole entry, looked up): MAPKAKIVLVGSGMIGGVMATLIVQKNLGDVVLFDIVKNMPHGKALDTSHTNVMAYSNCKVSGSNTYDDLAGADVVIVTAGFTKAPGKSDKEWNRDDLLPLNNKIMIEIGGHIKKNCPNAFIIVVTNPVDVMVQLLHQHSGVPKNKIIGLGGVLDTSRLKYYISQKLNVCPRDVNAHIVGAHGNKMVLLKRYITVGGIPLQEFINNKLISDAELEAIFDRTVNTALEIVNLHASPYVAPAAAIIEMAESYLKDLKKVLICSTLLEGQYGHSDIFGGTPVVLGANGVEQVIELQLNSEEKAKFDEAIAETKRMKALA
# [4] = inhibition of 3D7 malaria parasite growth – strain 3D7 (AID 2306); conditions: P. falciparum 3D7 erythrocytic growth, LDH absorbance, 72 h; at 2 µM; hits give high values
# [5] = target: Calcium-dependent protein kinase 1 (Plasmodium falciparum (isolate 3D7)) (UniProt P62344); assay: PfCDPK1 kinase inhibitors, biochemical, TCAMS library (AID 1159585; cut-off not given, nearly all actives have IC50 up to about 0.98 µM;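 note: inhibitors leave more ATP so luminescence rises with inhibition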); conditions: recombinant PfCDPK1, Kinase-Glo ATP depletion luminescence
# Chain of Calcium-dependent protein kinase 1 (Plasmodium falciparum (isolate 3D7)) (P62344 whole entry, looked up): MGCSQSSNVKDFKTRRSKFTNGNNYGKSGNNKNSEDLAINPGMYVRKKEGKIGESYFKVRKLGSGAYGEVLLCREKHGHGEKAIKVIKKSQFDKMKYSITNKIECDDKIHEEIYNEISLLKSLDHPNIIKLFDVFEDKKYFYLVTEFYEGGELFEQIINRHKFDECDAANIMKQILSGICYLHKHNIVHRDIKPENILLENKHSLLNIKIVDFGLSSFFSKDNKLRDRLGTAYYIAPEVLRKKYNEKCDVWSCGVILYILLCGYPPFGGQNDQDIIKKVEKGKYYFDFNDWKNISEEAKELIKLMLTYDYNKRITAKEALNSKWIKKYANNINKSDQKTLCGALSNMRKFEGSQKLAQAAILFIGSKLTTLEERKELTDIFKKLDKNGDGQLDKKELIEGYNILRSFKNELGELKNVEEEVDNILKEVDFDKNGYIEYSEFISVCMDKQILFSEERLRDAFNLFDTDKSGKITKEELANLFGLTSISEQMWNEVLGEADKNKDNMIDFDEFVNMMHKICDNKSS
# [6] = target: Plasmodium falciparum protein kinase 6 (PK6, PF3D7_1337100) (UniProt Q8IDW1); assay: PfPK6 kinase inhibitors, biochemical, TCAMS library (AID 1159586); conditions: recombinant PfPK6, Kinase-Glo ATP depletion luminescence
# Chain of Plasmodium falciparum protein kinase 6 (PK6, PF3D7_1337100) (Q8IDW1 1-305): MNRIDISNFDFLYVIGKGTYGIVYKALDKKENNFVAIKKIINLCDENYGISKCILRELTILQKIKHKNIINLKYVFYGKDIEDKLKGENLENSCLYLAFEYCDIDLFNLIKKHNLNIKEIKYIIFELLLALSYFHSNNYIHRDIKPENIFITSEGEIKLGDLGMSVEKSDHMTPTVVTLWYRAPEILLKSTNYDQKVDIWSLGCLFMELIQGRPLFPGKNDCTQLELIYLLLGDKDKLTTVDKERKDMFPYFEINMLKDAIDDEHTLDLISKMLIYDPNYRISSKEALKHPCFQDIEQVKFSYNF
# [7] = target: Protein kinase 7 (PK7), Plasmodium falciparum 3D7 (PF3D7_0213400) (UniProt Q7YTF7); assay: inhibition of Plasmodium PK7 catalytic activity – biochemical, TCAMS antimalarial set, Kinase-Glo luminescence (AID 1159587); conditions: recombinant PfPK7, Kinase-Glo ATP depletion luminescence
# Chain of Protein kinase 7 (PK7), Plasmodium falciparum 3D7 (PF3D7_0213400) (Q7YTF7 1-343): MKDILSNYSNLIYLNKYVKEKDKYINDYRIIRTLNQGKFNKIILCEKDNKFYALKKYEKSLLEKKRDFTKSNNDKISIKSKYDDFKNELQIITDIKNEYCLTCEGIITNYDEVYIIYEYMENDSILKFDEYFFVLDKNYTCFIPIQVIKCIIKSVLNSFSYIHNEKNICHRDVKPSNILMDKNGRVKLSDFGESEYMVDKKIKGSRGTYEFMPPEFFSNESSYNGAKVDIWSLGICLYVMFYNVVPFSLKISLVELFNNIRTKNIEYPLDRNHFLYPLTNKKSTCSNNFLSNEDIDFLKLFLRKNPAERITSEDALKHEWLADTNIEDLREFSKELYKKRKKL
# [8] = target: Calcium-dependent protein kinase 4 (Plasmodium falciparum (isolate 3D7)) (UniProt Q8IBS5); assay: PfCDPK4 kinase inhibitors, biochemical, TCAMS library (AID 1159588; cut-off not given, nearly all actives have IC50 up to about 0.91 µM); conditions: recombinant PfCDPK4, Kinase-Glo ATP depletion luminescence
# Chain of Calcium-dependent protein kinase 4 (Plasmodium falciparum (isolate 3D7)) (Q8IBS5 whole entry, looked up): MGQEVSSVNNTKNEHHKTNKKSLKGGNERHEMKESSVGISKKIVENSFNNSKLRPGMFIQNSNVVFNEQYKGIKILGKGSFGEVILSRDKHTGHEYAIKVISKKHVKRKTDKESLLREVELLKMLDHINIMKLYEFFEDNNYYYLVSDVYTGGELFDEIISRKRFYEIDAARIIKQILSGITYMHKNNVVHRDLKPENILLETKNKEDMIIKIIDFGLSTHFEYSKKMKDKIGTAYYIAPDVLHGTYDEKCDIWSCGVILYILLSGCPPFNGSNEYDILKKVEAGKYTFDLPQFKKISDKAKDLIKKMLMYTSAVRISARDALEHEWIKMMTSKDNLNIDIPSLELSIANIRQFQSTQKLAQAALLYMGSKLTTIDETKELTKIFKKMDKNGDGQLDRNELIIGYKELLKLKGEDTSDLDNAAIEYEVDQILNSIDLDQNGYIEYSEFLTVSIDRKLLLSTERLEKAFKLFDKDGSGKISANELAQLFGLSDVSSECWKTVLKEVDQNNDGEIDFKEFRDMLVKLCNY
Compound,growth inhibition [1],inhibition [2],inhibition [3],growth inhibition [4],outcome [5],outcome [6],outcome [7],outcome [8]
CCOc1cc(C(=O)N[C@@H](Cc2ccccc2)[C@H](O)CNCc2cc(OC)cc(OC)c2)cc(N2CCCC2=O)c1,63% (active),0%,4%,94% (active),inactive,inactive,inactive,inactive
COc1ccc2nccc([C@@H](O)CN3CCC(NCCc4c[nH]c5ccccc45)CC3)c2c1,77% (active),0%,-7%,98% (active),inactive,inactive,inactive,inactive
CCCC(CNCc1cccc(I)c1)CNc1cc(=O)c2ccccc2[nH]1 (stereo not drawn),96% (active),-3%,7%,100% (active),inactive,inactive,inactive,inactive
CCC(C)CN1CCCN(c2ccc(NC(=O)c3cccs3)cc2)CC1 (stereo not drawn),95% (active),4%,-2%,91% (active),inactive,inactive,inactive,inactive
O=C(CCN1C(=O)c2ccccc2C1=O)N1CCN(CC=Cc2ccccc2)CC1,3%,10%,-1%,87% (active),inactive,inactive,inactive,inactive
CCOC(=O)CN1Cc2cc(NCc3ccc4ccc5nc(C)[nH]c(=O)c5c4c3)ccc2C1=O,91% (active),40%,1%,84% (active),inactive,inactive,inactive,inactive
Nc1nc(N)c2cc(S(=O)(=O)c3ccc4ccccc4c3)ccc2n1,51% (active),14%,3%,95% (active),inactive,inactive,inactive,inactive
CC(=O)Nc1ccc(C(=O)Nc2ccc(-c3csc(-c4nc5ccccc5[nH]4)c3)cc2)cn1,-2%,11%,-3%,93% (active),inactive,inactive,inactive,inactive
CCCc1cc(NC2CCN(C)CC2)nc(Nc2ccc(C)cc2)n1,20%,25%,-1%,101% (active),inactive,inactive,inactive,inactive
FC(F)(F)c1cccc(CCNc2nccc(NCc3ccc(Cl)cc3Cl)n2)c1,59% (active),8%,1%,97% (active),inactive,inactive,inactive,inactive
Cn1cc(CN2CCC(OC(c3ccccc3)c3ccc(Cl)cc3)CC2)cn1 (stereo not drawn),61% (active),39%,5%,94% (active),inactive,inactive,inactive,inactive
O=C(NCC1Cc2cc(Oc3ccccc3)ccc2O1)c1ccc([N+](=O)[O-])o1 (stereo not drawn),81% (active),83% (active),-3%,88% (active),inactive,inactive,inactive,inactive
O[C@@H](c1cccc2ccccc12)[C@@H]1CN(CCc2ccccc2)CC[C@@]1(O)c1ccccc1,101% (active),-2%,-2%,99% (active),inactive,inactive,inactive,inactive
CSc1ccc2ccccc2c1CNCCCCCCNCc1c(SC)ccc2ccccc12,74% (active),83% (active),3%,99% (active),inactive,inactive,inactive,inactive
COc1ccc(Cc2c(C)nc3nc(N)nc(N)c3c2C)cc1OC,-4%,66% (active),-1%,93% (active),inactive,inactive,inactive,inactive
CCN1CCN(CC(O)CNC(=O)Nc2ccc(Cl)cc2)CC1 (stereo not drawn),99% (active),29%,3%,100% (active),inactive,inactive,inactive,inactive
O=c1ccc2ccc(F)c3c2n1CC3CN1CCC(NCc2cccc(-c3ccccc3F)c2)CC1 (stereo not drawn),6%,29%,-1%,100% (active),inactive,inactive,inactive,inactive
COc1cc(SC)c(Br)cc1-c1nc2ccncc2[nH]1,9%,5%,-1%,91% (active),inactive,inactive,inactive,inactive
O=C(Nc1ccccc1)c1nn(CCCN2CCC(N3CCCC3)CC2)cc1-c1ccc(Cl)c(Cl)c1,98% (active),31%,-2%,103% (active),inactive,inactive,inactive,inactive
CCOc1cc(C(=O)NC2CC(C)(C)N(C)C(C)(C)C2)ccc1-c1nc2cc(Cl)c(Cl)cc2[nH]1,49%,64% (active),4%,101% (active),inactive,inactive,inactive,inactive
Cc1[nH]n(-c2cccc(C(F)(F)F)c2)c(=O)c1-c1ccc(Cl)cc1,25%,7%,-4%,98% (active),inactive,inactive,inactive,inactive

Compound,growth inhibition [1],inhibition [2],inhibition [3],growth inhibition [4],outcome [5],outcome [6],outcome [7],outcome [8]
COc1ccc2c(NN=Cc3cccc([N+](=O)[O-])c3)cc(C)nc2c1,97% (active),18%,-6%,101% (active),inactive,inactive,inactive,inactive
CC(C)N1CCC(Oc2ccc(CN3CCN(C(c4ccccc4)c4ccc(Cl)cc4)CC3)cc2)CC1 (stereo not drawn),46%,44%,4%,97% (active),inactive,inactive,inactive,inactive
CC(C)(C)c1ccc(OCCCON2C(N)=NC(N)=NC2(C)C)cc1,76% (active),77% (active),-4%,93% (active),inactive,inactive,inactive,inactive
COc1cccc(CNC(=O)c2ccnc(-c3ccc(CNCCOc4ccccc4)cc3)c2)c1,10%,23%,-4%,83% (active),inactive,inactive,inactive,inactive
CC(C)CCNC(=O)C1Cc2c([nH]c3ccc(Br)cc23)C2(CCN(Cc3ccccc3)CC2)N1 (stereo not drawn),68% (active),100% (active),-3%,96% (active),inactive,inactive,inactive,inactive
O=C(Nc1ccc(-c2csc(-c3nc4ccccc4[nH]3)c2)cc1)Nc1ccsc1,17%,50% (active),-1%,101% (active),inactive,inactive,inactive,inactive
CCc1nc(N)nc(N)c1-c1ccc(F)cc1,-3%,52% (active),-2%,96% (active),inactive,inactive,inactive,inactive
CCCCCCCCc1c(C)[nH]c(C)c(C#N)c1=O,96% (active),0%,4%,97% (active),inactive,inactive,inactive,inactive
Cc1cc(NC(=O)Nc2ccc(C#N)cc2)c2ccccc2n1,49%,88% (active),-2%,100% (active),inactive,inactive,inactive,inactive
Cc1c(Cc2ccccc2)c(=O)oc2c(C)c3c(cc12)CN(CC(C)c1ccccc1)CO3 (stereo not drawn),98% (active),1%,-1%,98% (active),inactive,inactive,inactive,inactive
N/C(=N/C(=NCCCCCCN=C(/N=C(/N)Nc1ccc(Cl)cc1)N1CCOCC1)N1CCOCC1)Nc1ccc(Cl)cc1,91% (active),-11%,2%,93% (active),inactive,inactive,inactive,inactive
Cc1cc(N)cc2[nH]c(-c3ccc(N)cc3)nc12,75% (active),-7%,-11%,96% (active),inactive,inactive,inactive,inactive
COC(=O)CCCCOc1c(OC)cc(Cc2cnc(N)nc2N)cc1OC,-2%,-2%,-2%,93% (active),inactive,inactive,inactive,inactive
COc1cc(Cc2cnc(NCCN3CCNCC3)nc2N)ccc1OCc1ccc(C(F)(F)F)cc1,4%,12%,4%,98% (active),inactive,inactive,inactive,inactive
N#Cc1ccc(NC(=O)c2ccc(Cc3ccc4c(c3)CCN(C3CCC3)CC4)cn2)cc1,2%,66% (active),-4%,91% (active),inactive,inactive,inactive,inactive
Cc1cccc2[nH]c(-c3cccc(-c4cccc(NC(=O)Nc5ccc(Cl)cc5)c4)c3)nc12,94% (active),23%,-2%,100% (active),inactive,inactive,inactive,inactive
O=S(=O)(Nc1cccc(CCN2CCCCC2CCN2CCCC2)c1)c1ccc(-c2ccccc2)cc1 (stereo not drawn),5%,31%,0%,99% (active),inactive,inactive,inactive,inactive
Nc1c(Cl)cc(C(O)CNCCCCCOCCc2ccccc2)cc1C(F)(F)F (stereo not drawn),96% (active),3%,5%,99% (active),inactive,inactive,inactive,inactive
CC(C)COc1ccc(Cl)cc1Cc1nc(-c2nc3ccc(CN4CCCC4)cc3[nH]2)co1,66% (active),50% (active),-1%,101% (active),inactive,inactive,inactive,inactive
O=c1cc(NCCCNC2CCCc3c2ccc2ccccc32)[nH]c2ccccc12 (stereo not drawn),30%,-1%,-2%,94% (active),inactive,inactive,inactive,inactive
